Laboratory results from the supplement of paper PMC11732987, “Enantioselective OTUD7B fragment discovery through chemoproteomics screening and high-throughput optimisation” (Communications Chemistry, 2025).

Experiments:
Experiment in all cases: log2 ratio of Biotin-Ahx-Ub-VS probe labelling (fragment/DMSO); higher = less target engagement (more negative = stronger competition), active = hit call of the paper (q ≤ 0.05, log2 ratio ≤ -1)
Conditions in all cases: compound concentration: 200 uM; treatment time: 3 h
[1] = molecular target: T1, ALG13 (UniProt Q9NP73)
T1 sequence (whole entry): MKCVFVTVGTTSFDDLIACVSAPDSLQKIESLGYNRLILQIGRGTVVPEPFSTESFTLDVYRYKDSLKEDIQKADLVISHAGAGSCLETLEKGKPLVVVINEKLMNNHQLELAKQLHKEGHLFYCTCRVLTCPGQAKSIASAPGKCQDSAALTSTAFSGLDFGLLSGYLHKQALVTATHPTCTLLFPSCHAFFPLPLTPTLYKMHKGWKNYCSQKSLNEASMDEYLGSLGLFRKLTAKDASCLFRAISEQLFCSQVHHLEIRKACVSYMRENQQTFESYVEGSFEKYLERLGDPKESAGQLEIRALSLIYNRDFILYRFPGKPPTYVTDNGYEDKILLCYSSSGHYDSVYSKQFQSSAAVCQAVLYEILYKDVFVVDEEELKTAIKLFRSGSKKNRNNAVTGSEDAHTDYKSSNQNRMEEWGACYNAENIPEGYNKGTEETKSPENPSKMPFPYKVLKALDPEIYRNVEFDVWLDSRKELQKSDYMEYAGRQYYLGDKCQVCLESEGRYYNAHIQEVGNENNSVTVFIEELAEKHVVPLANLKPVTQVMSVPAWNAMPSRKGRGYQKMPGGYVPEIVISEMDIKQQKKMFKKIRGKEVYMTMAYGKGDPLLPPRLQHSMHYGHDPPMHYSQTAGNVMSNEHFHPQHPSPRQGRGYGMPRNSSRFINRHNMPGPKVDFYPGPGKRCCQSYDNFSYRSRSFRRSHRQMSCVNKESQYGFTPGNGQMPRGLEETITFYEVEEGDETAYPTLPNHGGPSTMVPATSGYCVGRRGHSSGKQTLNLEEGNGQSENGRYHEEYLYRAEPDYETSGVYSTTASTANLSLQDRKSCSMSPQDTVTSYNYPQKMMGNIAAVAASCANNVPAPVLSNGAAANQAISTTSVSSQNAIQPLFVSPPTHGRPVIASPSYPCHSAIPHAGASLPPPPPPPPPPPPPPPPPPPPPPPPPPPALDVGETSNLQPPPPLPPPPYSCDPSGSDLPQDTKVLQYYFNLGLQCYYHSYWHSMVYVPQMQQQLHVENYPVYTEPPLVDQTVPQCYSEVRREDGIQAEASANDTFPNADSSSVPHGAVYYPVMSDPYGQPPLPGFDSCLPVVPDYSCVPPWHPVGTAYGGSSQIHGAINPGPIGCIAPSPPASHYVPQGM
Summary of the method: (§1)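 Labelling with Biotin-Ahx-Ub-VS (0.5 µM final, 1 h) followed a 3 h triplicate treatment of HEK293T lysate (495 µg per sample, Tris/CHAPS/IGEPAL buffer with protease inhibitors) with fragment at 200 µM or vehicle. Labelled DUBs were NeutrAvidin-enriched, digested with LysC and trypsin, and run by diaPASEF LC-MS/MS. The values, average log2 fragment/vehicle ratios by unpaired t-test, come from global-median-normalised Spectronaut label-free quantities. Proteins with ≥2 unique peptides were used.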

[2] = molecular target: ATXN3 (UniProt P54252)
Summary of the method: as §1

[3] = molecular target: T2, BAP1 (UniProt Q92560)
T2 sequence (whole entry): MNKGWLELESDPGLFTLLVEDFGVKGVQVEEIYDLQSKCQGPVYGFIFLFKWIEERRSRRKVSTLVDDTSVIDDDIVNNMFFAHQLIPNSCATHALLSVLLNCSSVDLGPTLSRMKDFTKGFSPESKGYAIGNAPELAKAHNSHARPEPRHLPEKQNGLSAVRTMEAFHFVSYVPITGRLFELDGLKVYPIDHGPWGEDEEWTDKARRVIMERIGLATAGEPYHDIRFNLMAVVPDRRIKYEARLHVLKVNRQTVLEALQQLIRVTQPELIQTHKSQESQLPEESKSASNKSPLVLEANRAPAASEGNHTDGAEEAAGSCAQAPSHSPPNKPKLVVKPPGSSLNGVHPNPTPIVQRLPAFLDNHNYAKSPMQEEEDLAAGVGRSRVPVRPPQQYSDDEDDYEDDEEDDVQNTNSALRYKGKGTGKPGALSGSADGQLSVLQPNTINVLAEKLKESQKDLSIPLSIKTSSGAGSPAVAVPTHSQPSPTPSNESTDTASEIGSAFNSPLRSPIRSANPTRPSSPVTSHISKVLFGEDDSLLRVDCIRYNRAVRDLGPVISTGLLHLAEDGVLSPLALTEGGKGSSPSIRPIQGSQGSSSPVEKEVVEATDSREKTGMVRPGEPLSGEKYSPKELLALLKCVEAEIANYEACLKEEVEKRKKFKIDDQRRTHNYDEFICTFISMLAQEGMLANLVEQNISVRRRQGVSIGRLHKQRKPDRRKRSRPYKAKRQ
Summary of the method: as §1

[4] = molecular target: EIF3F (UniProt O00303)
Summary of the method: as §1

[5] = molecular target: EIF3H (UniProt O15372)
Summary of the method: as §1

[6] = molecular target: T3, FAM105A (UniProt Q9NUU6)
T3 sequence (whole entry): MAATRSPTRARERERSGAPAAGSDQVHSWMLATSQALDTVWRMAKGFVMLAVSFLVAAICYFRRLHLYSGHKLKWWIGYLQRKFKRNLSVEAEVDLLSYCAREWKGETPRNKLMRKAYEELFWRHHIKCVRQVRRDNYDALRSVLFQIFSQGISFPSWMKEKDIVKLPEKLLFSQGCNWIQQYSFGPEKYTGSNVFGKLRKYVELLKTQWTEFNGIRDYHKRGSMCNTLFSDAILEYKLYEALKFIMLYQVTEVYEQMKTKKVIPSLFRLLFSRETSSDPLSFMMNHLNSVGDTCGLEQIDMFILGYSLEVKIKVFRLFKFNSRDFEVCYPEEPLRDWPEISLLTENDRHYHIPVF
Summary of the method: as §1

[7] = molecular target: OTUB1 (UniProt Q96FW1)
Summary of the method: as §1

[8] = molecular target: T4, OTUD4 (UniProt Q01804)
T4 sequence (whole entry): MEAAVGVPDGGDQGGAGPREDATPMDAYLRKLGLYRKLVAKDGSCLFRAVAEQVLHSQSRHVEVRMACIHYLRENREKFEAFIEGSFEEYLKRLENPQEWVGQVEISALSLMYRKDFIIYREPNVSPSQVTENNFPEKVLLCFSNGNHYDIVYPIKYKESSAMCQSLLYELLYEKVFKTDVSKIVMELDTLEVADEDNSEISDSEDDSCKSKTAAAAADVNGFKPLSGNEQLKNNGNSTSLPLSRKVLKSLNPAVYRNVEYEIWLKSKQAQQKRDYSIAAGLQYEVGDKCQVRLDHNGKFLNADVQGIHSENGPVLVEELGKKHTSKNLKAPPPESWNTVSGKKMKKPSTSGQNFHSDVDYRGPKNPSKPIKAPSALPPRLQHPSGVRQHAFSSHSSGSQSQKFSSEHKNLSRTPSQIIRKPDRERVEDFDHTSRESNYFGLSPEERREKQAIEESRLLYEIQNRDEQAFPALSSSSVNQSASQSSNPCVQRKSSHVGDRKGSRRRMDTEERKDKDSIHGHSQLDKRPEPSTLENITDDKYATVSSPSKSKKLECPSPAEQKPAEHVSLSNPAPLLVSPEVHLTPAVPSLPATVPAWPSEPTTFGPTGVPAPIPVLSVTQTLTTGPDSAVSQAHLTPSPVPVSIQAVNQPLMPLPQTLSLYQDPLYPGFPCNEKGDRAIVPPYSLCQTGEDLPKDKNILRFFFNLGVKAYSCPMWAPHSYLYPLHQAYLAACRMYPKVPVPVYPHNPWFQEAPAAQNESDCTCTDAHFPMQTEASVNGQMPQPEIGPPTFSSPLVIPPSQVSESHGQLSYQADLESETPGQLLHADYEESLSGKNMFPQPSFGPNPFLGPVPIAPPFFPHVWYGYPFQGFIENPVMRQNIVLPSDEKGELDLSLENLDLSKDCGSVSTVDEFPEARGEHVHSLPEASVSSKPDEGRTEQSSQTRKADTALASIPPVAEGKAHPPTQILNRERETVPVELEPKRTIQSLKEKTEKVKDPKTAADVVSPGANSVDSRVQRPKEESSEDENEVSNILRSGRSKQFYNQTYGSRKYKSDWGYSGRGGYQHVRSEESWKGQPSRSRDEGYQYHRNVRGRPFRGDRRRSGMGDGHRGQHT
Summary of the method: as §1

[9] = molecular target: T5, OTUD5 (UniProt Q96G74)
T5 sequence (whole entry): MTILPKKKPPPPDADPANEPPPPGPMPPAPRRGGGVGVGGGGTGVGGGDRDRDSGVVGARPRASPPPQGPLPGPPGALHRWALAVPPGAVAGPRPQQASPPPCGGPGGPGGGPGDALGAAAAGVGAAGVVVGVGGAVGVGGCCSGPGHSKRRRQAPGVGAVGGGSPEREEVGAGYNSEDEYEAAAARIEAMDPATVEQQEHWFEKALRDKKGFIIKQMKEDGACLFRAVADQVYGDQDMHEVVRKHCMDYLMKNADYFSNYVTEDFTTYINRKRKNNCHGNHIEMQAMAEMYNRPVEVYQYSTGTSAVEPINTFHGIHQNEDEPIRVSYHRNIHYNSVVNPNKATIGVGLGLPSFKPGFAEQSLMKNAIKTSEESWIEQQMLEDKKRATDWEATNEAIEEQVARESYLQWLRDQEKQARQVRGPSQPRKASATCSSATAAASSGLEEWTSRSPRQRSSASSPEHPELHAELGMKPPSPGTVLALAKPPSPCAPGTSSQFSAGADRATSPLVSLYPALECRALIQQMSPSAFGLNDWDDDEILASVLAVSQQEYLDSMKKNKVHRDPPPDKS
Summary of the method: as §1

Measured: log2 ratio of Biotin-Ahx-Ub-VS probe labelling

OTUB1, sequence (Q96FW1 whole entry): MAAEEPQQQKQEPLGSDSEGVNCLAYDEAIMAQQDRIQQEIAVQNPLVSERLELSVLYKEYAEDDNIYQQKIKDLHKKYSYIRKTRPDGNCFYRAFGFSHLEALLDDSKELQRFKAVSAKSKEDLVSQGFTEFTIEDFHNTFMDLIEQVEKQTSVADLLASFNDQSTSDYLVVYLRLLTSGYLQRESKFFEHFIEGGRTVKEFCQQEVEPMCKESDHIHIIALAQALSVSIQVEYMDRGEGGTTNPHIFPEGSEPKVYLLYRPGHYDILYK
ATXN3, sequence (P54252 whole entry): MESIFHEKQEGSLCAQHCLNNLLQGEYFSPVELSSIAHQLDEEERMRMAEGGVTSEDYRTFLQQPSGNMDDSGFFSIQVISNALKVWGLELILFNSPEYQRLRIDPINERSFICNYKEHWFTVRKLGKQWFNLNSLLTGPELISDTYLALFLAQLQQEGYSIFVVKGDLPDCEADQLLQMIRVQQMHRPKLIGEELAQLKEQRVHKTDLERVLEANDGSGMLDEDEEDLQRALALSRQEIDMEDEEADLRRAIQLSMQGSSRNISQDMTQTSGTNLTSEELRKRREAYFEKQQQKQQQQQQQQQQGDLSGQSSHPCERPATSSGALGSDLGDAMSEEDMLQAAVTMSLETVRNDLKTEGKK
EIF3H, sequence (O15372 whole entry): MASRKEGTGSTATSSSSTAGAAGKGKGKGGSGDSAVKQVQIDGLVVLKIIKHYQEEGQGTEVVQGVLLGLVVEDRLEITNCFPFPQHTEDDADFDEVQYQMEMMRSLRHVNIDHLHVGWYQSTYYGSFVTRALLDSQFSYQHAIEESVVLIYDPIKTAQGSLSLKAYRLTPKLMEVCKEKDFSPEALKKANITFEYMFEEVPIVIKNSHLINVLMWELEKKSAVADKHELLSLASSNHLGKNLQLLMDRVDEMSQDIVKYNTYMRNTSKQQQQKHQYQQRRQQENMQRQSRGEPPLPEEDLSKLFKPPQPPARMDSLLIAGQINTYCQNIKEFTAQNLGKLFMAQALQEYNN
EIF3F, sequence (O00303 whole entry): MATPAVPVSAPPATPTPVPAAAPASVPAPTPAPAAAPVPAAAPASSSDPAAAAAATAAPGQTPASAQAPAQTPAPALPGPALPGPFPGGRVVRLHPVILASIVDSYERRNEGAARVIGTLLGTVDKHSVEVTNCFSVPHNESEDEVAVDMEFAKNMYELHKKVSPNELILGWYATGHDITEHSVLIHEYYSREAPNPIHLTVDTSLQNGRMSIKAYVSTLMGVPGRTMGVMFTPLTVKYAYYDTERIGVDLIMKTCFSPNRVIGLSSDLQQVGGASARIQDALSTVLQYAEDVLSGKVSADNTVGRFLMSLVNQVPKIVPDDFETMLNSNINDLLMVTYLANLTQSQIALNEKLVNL

O=C(CCl)NC1CCN(C(=O)C2CCCCC2)CC1
active: [3] -1.71
inactive: [1] -0.358 | [2] -0.103 | [4] -0.569 | [5] 0.155 | [6] -0.0528 | [7] -0.0801 | [8] 0.0192 | [9] -0.0926
